Experimental findings from PubChem BioAssay (Tox21) are described below.

Test [1] deals with Nuclear receptor subfamily 1 group I member 2 (Rattus norvegicus) (UniProt Q9R1A7). In words: Rat pregnane X receptor (rPXR) activation by small molecules, qHTS assay (AID 1346983). Also: nearly all actives have a fitted effect of over 20% in size. Also: potency is read from the fitted curve at half-maximal effect. As to max activation: % is scaled to controls: 0 for no effect and ±100 for the full control effect. Particulars: rPXR luciferase reporter cells, One-Glo luminescence, 24 h; max activation: stronger effect = higher value. The essentials:
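Cell-based rPXR luciferase reporter assay, 2,000 cells per well, rested 5hr at 37 C before compound addition in DMSO, then 24 hr at 37 C. One-Glo reagent was added and luminescence read after 30 min at room temperature.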
(In general: Quantitative high-throughput screening tests each substance at several concentrations.)

Test [2] addresses Nuclear receptor subfamily 1 group I member 2 (Homo sapiens) (UniProt O75469). In words: CYP3A4 induction through human pregnane X receptor (PXR) by small molecules, qHTS assay (AID 1346984). Also: % is scaled to controls: 0 for no effect and ±100 for the full control effect; nearly all actives have a fitted effect of over 40% in size. The settings on record: DPX-2 HepG2 PXR, CYP3A4-luciferin luminescence, 24 h; series mostly up to 46.1 µM. An outline of the steps:
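Luminescence readout: luciferase signal after One-Glo (30 min, room temperature), following 3 h at 37C with 3uM final Luciferin-IPA P450 substrate. Cells were DPX-2 (HepG2, PXR/CYP3A4-luc co-transfected) dosed for 24 h.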

For test [3] the target is unchanged. In words: Human pregnane X receptor (PXR) activation by small molecules, qHTS assay (AID 1346985). Also: nearly all actives have a fitted effect of over 40% in size. Also: potency is read from the fitted curve at half-maximal effect. As to activation: % is scaled to controls: 0 for no effect and ±100 for the full control effect. The settings on record: DPX-2 HepG2 CYP3A4-luciferase, 24 h; series mostly up to 38.3 µM. The essentials: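 DPX-2 cells (HepG2 co-transfected with a PXR response element and a CYP3A4-promoter luciferase construct) were seeded at 2,000 per well, rested 5 hr at 37C, then exposed to DMSO-dissolved compounds for 24 hr. Activation was read as luciferase luminescence.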

Test [4] addresses Cytochrome P450 2C19 (Homo sapiens) (UniProt P33261). In words: Cytochrome P450 Family 2 Subfamily C Member 19 (CYP2C19) small molecule antagonists: luciferase reporter qHTS assay (AID 1671197). Also: potency is read from the fitted curve at half-maximal effect; nearly all actives have a fitted effect of over 65% in size. Particulars: P450-Glo CYP2C19 enzyme, luciferin luminescence, 1 h; series mostly up to 115 µM. The essentials:
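Quantitative high-throughput screen of the Tox21 library using CYP2C19 with proluciferin substrate. Reaction: NADPH regeneration, 37C, 1 h, after 10 min compound preincubation at room temperature. Readout: luminescence.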

The target in test [5] is Cytochrome P450 2C9 (Homo sapiens) (UniProt P11712). In words: Cytochrome P450 Family 2 Subfamily C Member 9 (CYP2C9) small molecule antagonists: luciferase reporter qHTS assay (AID 1671198). Also: potency is read from the fitted curve at half-maximal effect; nearly all actives have a fitted effect of over 50% in size. Particulars: P450-Glo CYP2C9 enzyme assay, luciferin luminescence; series mostly up to 115 µM. An outline of the steps:
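CYP2C9 activity was measured with a P450-Glo proluciferin substrate. Enzyme–substrate mix was held with compound for 10 min at room temperature, then NADPH regeneration solution was added for 1 h at 37C. Luciferin product was read as luminescence.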

Test [6] addresses Cytochrome P450 1A2 (Homo sapiens) (UniProt P05177). In words: Cytochrome P450 Family 1 Subfamily A Member 2 (CYP1A2) small molecule antagonists: luciferase reporter qHTS assay (AID 1671199). Also: potency is read from the fitted curve at half-maximal effect; nearly all actives have a fitted effect of over 50% in size. Particulars: P450-Glo CYP1A2 enzyme, luciferin luminescence, 1 h; series mostly up to 115 µM. An outline of the steps:
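P450-Glo CYP1A2, 1536-well qHTS: enzyme/proluciferin substrate + cpd (DMSO), 10 min RT; NADPH regen, 1 h RT; detection reagent, 20 min; luminescence, RLU.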

Test [7] has as its target Voltage-gated inwardly rectifying potassium channel KCNH2 (Homo sapiens) (UniProt Q12809). In words: Human Ether-a-go-go-Related Gene (hERG) channel small molecule antagonists: fluorescence cell-based qHTS assay (AID 1671200).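 Also: hERG-expressing U2OS cells given a thallium stimulus after FluxOR II dye loading; % is scaled to controls: 0 for no effect and ±100 for the full control effect; nearly all actives have a fitted effect of over 50% in size.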 The settings on record: hERG-U2OS cells, FluxOR thallium flux fluorescence; series mostly up to 76.8 µM. An outline of the steps:
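Cell line hERG-U2OS; dye FluxOR II, 1 h RT dark; Tl+ stimulus; ex 480/em 540 nm, read each second for 2 min.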
(The hERG channel carries a current that helps repolarise heart muscle cells.)

Test [8] deals with Cytochrome P450 3A4 (Homo sapiens) (UniProt P08684). In words: Cytochrome P450 Family 3 Subfamily A Member 4 (CYP3A4) small molecule antagonists: luciferase reporter qHTS assay (AID 1671201). Also: potency is read from the fitted curve at half-maximal effect; nearly all actives have a fitted effect of over 50% in size. Particulars: P450-Glo CYP3A4 enzyme, luciferin luminescence, 1 h; series mostly up to 115 µM. The essentials: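 Room-temperature assay throughout: 10 min compound–enzyme/substrate preincubation, 1 h reaction after NADPH regeneration solution, 20 min detection. Luciferin formed from proluciferin substrate is quantified by luminescence.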
Cytochrome P450 3A4 (Homo sapiens), sequence (P08684 whole entry, looked up): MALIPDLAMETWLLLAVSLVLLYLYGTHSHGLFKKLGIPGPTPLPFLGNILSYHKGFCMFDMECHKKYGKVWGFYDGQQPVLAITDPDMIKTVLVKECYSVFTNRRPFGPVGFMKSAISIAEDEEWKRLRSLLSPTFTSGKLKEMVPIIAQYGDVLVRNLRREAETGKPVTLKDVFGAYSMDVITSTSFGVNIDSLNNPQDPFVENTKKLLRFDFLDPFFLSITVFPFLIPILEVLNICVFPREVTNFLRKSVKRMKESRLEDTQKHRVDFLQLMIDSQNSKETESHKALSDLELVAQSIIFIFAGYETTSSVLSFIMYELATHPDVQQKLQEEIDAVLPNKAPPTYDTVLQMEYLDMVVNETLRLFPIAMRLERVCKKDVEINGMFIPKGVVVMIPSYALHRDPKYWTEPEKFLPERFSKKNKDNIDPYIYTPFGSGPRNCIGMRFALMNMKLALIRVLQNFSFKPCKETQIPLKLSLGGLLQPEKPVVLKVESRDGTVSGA
In general terms: Reporter assays use an easily measured gene product as a stand-in for the process of interest.

Each structure is given as a SMILES string. Values joined by “and” are separate entries in the source; they are usually repeats but may differ in a detail not shown here. Equal values may be shown once. Records with an inconclusive call do not appear. Some structures have more than one record in an assay (separate samples or runs), and their calls can disagree. Active and inactive are the calls of the source. Calls follow the shape of the dose curve; as a rule, active = well fitted curve in the direction sought with a large enough effect in the repeat runs; inconclusive = weak or mixed curves; inactive = no such curve, though single readings can be large; an effect the other way counts as inactive or inconclusive.

Nuclear receptor subfamily 1 group I member 2 (Rattus norvegicus), sequence (Q9R1A7 whole entry, looked up): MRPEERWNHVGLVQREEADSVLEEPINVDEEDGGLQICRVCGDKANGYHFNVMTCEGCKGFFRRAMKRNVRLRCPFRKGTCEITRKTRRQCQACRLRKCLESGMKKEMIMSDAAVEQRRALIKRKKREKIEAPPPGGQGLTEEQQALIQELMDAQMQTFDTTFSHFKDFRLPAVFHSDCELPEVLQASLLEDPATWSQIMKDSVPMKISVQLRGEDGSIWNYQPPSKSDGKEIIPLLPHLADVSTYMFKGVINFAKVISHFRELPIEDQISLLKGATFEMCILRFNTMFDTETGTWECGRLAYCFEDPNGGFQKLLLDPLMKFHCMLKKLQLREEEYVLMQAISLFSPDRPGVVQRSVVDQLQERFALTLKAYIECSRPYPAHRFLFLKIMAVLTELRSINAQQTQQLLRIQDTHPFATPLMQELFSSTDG
Cytochrome P450 2C19 (Homo sapiens), sequence (P33261 whole entry, looked up): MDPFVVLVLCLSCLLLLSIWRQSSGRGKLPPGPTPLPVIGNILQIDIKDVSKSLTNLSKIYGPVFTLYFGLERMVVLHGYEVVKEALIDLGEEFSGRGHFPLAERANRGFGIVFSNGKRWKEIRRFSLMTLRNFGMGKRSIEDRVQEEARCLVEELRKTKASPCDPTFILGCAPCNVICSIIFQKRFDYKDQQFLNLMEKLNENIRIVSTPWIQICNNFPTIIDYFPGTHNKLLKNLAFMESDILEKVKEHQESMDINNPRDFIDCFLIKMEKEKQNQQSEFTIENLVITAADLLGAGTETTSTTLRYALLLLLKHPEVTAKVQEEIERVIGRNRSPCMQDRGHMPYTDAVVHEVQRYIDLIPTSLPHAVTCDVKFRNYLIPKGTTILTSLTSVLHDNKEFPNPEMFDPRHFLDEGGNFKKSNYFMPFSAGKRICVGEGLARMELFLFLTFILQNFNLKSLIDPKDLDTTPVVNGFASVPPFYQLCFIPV
Cytochrome P450 2C9 (Homo sapiens), sequence (P11712 whole entry, looked up): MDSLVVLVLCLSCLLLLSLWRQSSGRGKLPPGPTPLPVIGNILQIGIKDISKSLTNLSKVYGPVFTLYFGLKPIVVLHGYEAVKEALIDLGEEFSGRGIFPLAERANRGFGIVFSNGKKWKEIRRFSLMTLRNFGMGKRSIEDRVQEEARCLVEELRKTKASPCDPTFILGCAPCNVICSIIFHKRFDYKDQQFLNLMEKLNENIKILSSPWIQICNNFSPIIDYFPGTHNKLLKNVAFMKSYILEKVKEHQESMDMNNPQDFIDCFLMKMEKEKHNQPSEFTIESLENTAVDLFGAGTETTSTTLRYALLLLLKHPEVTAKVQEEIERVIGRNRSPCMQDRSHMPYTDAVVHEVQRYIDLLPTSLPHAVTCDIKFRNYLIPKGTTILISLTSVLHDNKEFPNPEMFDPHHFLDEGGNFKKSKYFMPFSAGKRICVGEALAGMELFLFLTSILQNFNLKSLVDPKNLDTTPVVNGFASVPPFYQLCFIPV
Cytochrome P450 1A2 (Homo sapiens), sequence (P05177 whole entry, looked up): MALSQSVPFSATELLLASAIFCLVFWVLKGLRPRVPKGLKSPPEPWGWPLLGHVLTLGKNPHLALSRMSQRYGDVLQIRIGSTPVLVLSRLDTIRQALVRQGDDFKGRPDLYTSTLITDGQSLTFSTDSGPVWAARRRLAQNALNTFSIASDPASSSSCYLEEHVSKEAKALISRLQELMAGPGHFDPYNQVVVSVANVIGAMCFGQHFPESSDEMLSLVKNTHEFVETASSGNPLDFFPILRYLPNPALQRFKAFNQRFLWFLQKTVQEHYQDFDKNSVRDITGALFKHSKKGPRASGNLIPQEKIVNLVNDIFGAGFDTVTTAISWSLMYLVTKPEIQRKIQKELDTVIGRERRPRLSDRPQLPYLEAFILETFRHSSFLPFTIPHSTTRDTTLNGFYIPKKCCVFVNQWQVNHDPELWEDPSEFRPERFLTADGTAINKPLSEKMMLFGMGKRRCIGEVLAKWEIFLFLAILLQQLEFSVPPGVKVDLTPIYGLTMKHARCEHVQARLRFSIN
Voltage-gated inwardly rectifying potassium channel KCNH2 (Homo sapiens), sequence (Q12809 whole entry, looked up): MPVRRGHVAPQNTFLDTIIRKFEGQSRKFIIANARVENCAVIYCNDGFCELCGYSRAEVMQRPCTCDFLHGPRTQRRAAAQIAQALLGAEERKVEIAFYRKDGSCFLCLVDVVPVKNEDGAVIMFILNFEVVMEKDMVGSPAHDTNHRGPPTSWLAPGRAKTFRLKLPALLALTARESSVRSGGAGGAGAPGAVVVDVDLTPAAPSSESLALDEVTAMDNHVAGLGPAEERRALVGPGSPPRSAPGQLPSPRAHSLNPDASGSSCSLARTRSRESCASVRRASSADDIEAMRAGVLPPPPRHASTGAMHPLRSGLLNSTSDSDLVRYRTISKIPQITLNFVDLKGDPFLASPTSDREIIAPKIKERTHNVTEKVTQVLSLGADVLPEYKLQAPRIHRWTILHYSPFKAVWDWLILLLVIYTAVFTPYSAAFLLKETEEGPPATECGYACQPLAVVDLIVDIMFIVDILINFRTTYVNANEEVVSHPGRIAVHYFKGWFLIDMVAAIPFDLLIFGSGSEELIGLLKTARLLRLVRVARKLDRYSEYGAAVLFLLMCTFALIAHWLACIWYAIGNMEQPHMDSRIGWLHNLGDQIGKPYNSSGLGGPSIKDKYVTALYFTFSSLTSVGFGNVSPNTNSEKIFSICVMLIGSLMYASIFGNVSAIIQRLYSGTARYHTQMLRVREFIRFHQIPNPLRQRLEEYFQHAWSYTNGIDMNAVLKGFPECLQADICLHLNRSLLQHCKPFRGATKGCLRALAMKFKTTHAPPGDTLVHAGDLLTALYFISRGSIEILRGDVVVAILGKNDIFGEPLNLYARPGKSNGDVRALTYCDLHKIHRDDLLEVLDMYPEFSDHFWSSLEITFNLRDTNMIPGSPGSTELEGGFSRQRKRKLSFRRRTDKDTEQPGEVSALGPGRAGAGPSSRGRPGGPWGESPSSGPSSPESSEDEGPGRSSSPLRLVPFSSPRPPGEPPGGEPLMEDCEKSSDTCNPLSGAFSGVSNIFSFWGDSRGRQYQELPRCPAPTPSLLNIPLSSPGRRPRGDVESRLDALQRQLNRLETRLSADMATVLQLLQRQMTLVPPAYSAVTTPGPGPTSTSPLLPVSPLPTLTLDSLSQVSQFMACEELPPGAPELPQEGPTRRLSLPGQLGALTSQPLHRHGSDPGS

Consider `Nc1nc(NC2CC2)c2ncn([C@@H]3C=C[C@@H](CO)C3)c2n1`, for which the Potency was 5.01 µM (active) in test [1] and 7.08 µM (active) in test [3]. Besides, in test [2], the Potency result was “inactive”.

Take `CNC(=O)OCc1cccc(COC(=O)NC)n1`: the max activation in test [1] is 8.37% (inactive). Further, the Potency entry in test [2] and in test [3] was “inactive” in each case.

Turning to `COC1=C(OC)C(=O)C(C/C=C(\C)CC/C=C(\C)CC/C=C(\C)CC/C=C(\C)CC/C=C(\C)CC/C=C(\C)CC/C=C(\C)CC/C=C(\C)CC/C=C(\C)CCC=C(C)C)=C(C)C1=O`, in test [1], the max activation is -2.14% (inactive). Besides, the Potency result in test [3] is “inactive”.

As to `O=C(CCCN1CCN2CCCC2C1)c1ccc(F)cc1` (centres undefined), in test [1], the max activation was 1.23% (inactive). Besides, the Potency entry in test [2] and in test [3] was “inactive” throughout.

Turning to `CC1(C)C[C@@H]1C(=O)N/C(=C\CCCCSC[C@H](N)C(=O)O)C(=O)O`, the max activation in test [1] is -4.56% (inactive) and -1.17% (inactive). The Potency entry in test [2] and in test [3] was “inactive” each time.

With `C[S+](C)CCC(N)C(=O)O` (centres undefined), the max activation in test [1] was -3.19% (inactive). The Potency result in test [2] and in test [3] was “inactive” each time.

Regarding `NC(N)=NCC1COC2(CCCCC2)O1` (centres undefined), the max activation in test [1] was -2.55% (inactive). Further, the Potency entry in test [2] and in test [3] was “inactive” each time.

Regarding `C[C@@H]1O[C@@H]1P(=O)(O)O`, the max activation in test [1] is -1.9% (inactive). Further, the Potency result in test [3] was “inactive”.

As to `CO[C@H]1C[C@@H]2CC[C@@H](C)[C@@](O)(O2)C(=O)C(=O)N2CCCC[C@H]2C(=O)O[C@H]([C@H](C)C[C@@H]2CC[C@@H](O)[C@H](OC)C2)CC(=O)[C@H](C)C=C(C)[C@@H](O)[C@@H](OC)C(=O)[C@H](C)C[C@H](C)/C=C/C=CC=C1C`, the max activation in test [1] was -10.6% (inactive) and -9.93% (inactive). For the same compound, the Potency result in test [2] and in test [3] was “inactive” in each case.

Turning to `O=C(O)c1cc(=O)c2c3nc4ccccc4oc-3cc(=O)c2[nH]1`, the max activation in test [1] was -7.15% (inactive). Moreover, the Potency entry in test [2] and in test [3] was “inactive” in each case.

Regarding `C[C@H](NCCc1ccc(O)cc1)[C@H](O)c1ccc(O)cc1`, the max activation in test [1] is -4.49% (inactive). For the same compound, the Potency result in test [3] was “inactive”.

For the compound `Cc1c(O)c(=O)ccn1C`, in test [1], the max activation was -3.64% (inactive). Further, the Potency entry in test [2] and in test [3] was “inactive” in each case.

As to `Cc1onc(-c2c(F)cccc2Cl)c1C(=O)N[C@@H]1C(=O)N2[C@@H]1SC(C)(C)[C@@H]2C(=O)O`, the max activation in test [1] is -1.83% (inactive) and -3.33% (inactive). The Potency result in test [2] is “inactive”. The Potency result in test [3] is “inactive and 25.1 µM (active)”.

Regarding `C=CC[N+]1([C@H]2C[C@H]3[C@@H]4CC[C@H]5C[C@H](O)[C@@H](N6CCOCC6)C[C@]5(C)[C@H]4CC[C@]3(C)[C@H]2OC(C)=O)CCCC1`, the max activation in test [1] was -2.81% (inactive). The Potency entry in test [2] and in test [3] was “inactive” throughout.

Turning to `CN=C(N)NCCC[C@H](N)C(=O)O`, the max activation in test [1] is -7.28% (inactive). In addition, the Potency result in test [2] and in test [3] was “inactive” in each case.

As to `COc1cc2c(cc1O)CCN[C@]21CS[C@@H]2c3c(OC(C)=O)c(C)c4c(c3[C@H](COC1=O)N1[C@@H]2[C@H]2c3c(cc(C)c(OC)c3O)C[C@@H]([C@@H]1O)N2C)OCO4`, the max activation in test [1] is -17.5% (inactive). Moreover, the Potency result in test [2] and in test [3] was “inactive” in each case.

For `CCCC(CCC)C(=O)OC1C[C@H]2CC[C@@H](C1)[N+]2(C)C` (some centres undefined), the max activation in test [1] was -0.777% (inactive). Besides, the Potency result in test [2] and in test [3] was “inactive” in each case.

As to `NC(=O)C1c2ccccc2CCc2ccccc21`, in test [1], the max activation was -2.21% (inactive). Also, the Potency entry in test [2] and in test [3] was “inactive” in each case.

As to `FC(F)(F)COCC(F)(F)F`, in test [1], the max activation was -3.1% (inactive). Also, the Potency entry in test [2] and in test [3] was “inactive” in each case.

As for `C=CC[N@@+]12CC[C@@]34c5ccccc5N5/C=C6/[C@H]7C[C@H]8[C@@]9(CC[N@@+]8(CC=C)C/C7=C/CO)c7ccccc7N(/C=C(/[C@@H](C[C@@H]31)/C(=C\CO)C2)[C@H]54)[C@@H]69`, in test [1], the max activation was 3.06% (inactive). Also, the Potency entry in test [2] and in test [3] was “inactive” in each case.

For `CS(=O)(=O)c1ccc([C@@H](O)[C@@H](COC(=O)CN)NC(=O)C(Cl)Cl)cc1`, in test [1], the max activation is -5.77% (inactive). For the same compound, the Potency entry in test [2] and in test [3] was “inactive” each time.

As for `CCCCCCCCCCCCCCCC(=O)OC[C@H](COP(=O)([O-])OCC[N+](C)(C)C)OC(=O)CCCCCCCCCCCCCCC`, the max activation in test [1] is 0.686% (inactive). Also, the Potency result in test [2] and in test [3] was “inactive” throughout.

For the compound `OCl`, the max activation in test [1] is 0.862% (inactive). Moreover, the Potency result in test [2] and in test [3] was “inactive” in each case.

Regarding `CNCC(=O)N[C@@H](CCCN=C(N)N)C(=O)N[C@H](C(=O)N[C@@H](Cc1ccc(O)cc1)C(=O)N[C@H](C(=O)N[C@@H](Cc1cnc[nH]1)C(=O)N1CCC[C@H]1C(=O)N[C@@H](C)C(=O)O)C(C)C)C(C)C`, the max activation in test [1] was -0.307% (inactive). Moreover, the Potency entry in test [2] and in test [3] was “inactive” in each case.

Turning to `CC/C=C\C/C=C\C/C=C\CCCCCCCC(=O)OC`, the Potency in test [4] is 56.4 µM (active); in test [5], 28.3 µM (active); in test [6], 63.3 µM (active); in test [8], 20 µM (active). In addition, the Potency entry in test [7] is “inactive”.

Regarding `C=C1[C@@H]2CC[C@@H](C2)C1(C)C`, the max activation in test [1] is -3.65% (inactive). For the same compound, the Potency result in test [3] was “inactive”.

Take `C[C@@H]1C[C@H]2[C@@H]3C[C@H](F)C4=CC(=O)C=C[C@]4(C)[C@@]3(Cl)[C@@H](O)C[C@]2(C)[C@H]1C(=O)COC(=O)C(C)(C)C`: the Potency in test [1] is 2.82 µM (active). Also, in test [3], the Potency result is “inactive”.

Consider `CC1(C)CCC(NC(=O)[C@@H](N)CCC(=O)O)CC1`, for which the max activation in test [1] was -2.85% (inactive). Further, the Potency entry in test [3] was “inactive”.

`CC(C)C[C@@H](NC(=O)[C@@H](O)[C@H](N)Cc1ccccc1)C(=O)O`: in test [1], the max activation is -7.87% (inactive). Further, the Potency entry in test [3] was “inactive”.

For the compound `O=P(O)(O)OP(=O)(O)OP(=O)(O)O`, the max activation in test [1] was -6.54% (inactive). Moreover, the Potency result in test [3] is “inactive”.
